Laboratory results from ChEMBL document CHEMBL1157539, “Thousands of chemical starting points for antimalarial lead identification” (Nature, 2010).

Tested on: Plasmodium falciparum
Assay: GSK_TCMDC: Inhibition of Plasmodium falciparum 3D7 in whole red blood cells, using parasite LDH activity as an index of growth. Test compounds present at 2uM
Type: functional

Row | Structure (SMILES) | Inhibition [%]
1 | CC(C)CCNC(=O)C1Cc2c([nH]c3ccc(Br)cc23)C2(CCN(Cc3ccccc3)CC2)N1 (centres undefined) | 96
2 | COc1ccc(Br)cc1/C=C/C(=O)Nc1cccc(C2CCCN(C)C2)c1.O=CO (centres undefined) | 99
3 | O=S(=O)(Nc1cccc(CCN2CCC(N3CCCCC3)CC2)c1)c1ccccc1C(F)(F)F | 82
4 | COc1cc(NC(=O)c2sc(-c3ccc(Cl)cc3)cc2NC(=O)CN2CC[C@@H](O)C2)ccc1OCCN1CCCC1 | 90
5 | COC(=O)c1ccc(CCCNCC(O)c2cccc(C(F)(F)F)c2)cc1 (centres undefined) | 97
6 | COc1cc(OC)cc(-c2nn(-c3ccc([N+](=O)[O-])cc3Cl)c(=S)n2Cc2ccco2)c1 | 100
7 | O=C(Nc1cccc(C(F)(F)F)c1)c1cccc(S(=O)(=O)NCC2CCCN(CC3CCCCC3)C2)c1.O=C(O)C(F)(F)F (centres undefined) | 99
8 | NCCNc1ccnc2cc(Cl)ccc12 | 100
9 | CC(C)(C)COc1ccc2c(N)n[nH]c2c1.Cl | 90
10 | CN(C)/C(=N/C(=N)Nc1ccc(Cl)cc1)NCCCCCCN/C(=N\C(=N)Nc1ccc(Cl)cc1)N(C)C | 97
11 | COC(=O)c1ccc2[nH]cc(C3CCN(CCC4CCN(C(=O)/C=C/c5ccc(Cl)c(Cl)c5)CC4)CC3)c2c1 | 97
12 | N=C(NCCCCCCCCNC(=N)Nc1ccc(Cl)cc1)Nc1ccc(Cl)cc1 | 93
13 | O=C(/C=C/c1ccc(Cl)c(Cl)c1)NCCCCN1CCC(c2c[nH]c3ccccc23)CC1 | 91
14 | COc1ccc(F)cc1-c1ccccc1CNC(=O)CN(C)S(=O)(=O)c1cc(C)cc(Cl)c1C | 92
